Shown are actives, neighbours in structure and some others; about 2.4% of the full set was active somewhere.
L3MBTL1 block – qHTS Assay for the Inhibitors of L3MBTL1 | Lethal(3)malignant brain tumor-like protein 1 (Homo sapiens), Q9Y468 | AlphaScreen L3MBTL1–H3K9me1 peptide binding | Potency, µM (series often up to 57.1 µM), usual class: inhibitors | 230,000 compounds, 0.66% hits | AID 485360, 2010; also: nearly all actives have a fitted effect of over 60% in size
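Displacement of a biotinylated histone H3(1-15) peptide monomethylated at Lys9 (75 nM) from L3MBTL1 (50 nM) was measured by AlphaScreen after a 30 min room-temperature compound incubation; cefsulodin titration served as intraplate control.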
Pol beta inh – qHTS Assay for Inhibitors of DNA Polymerase Beta. P06746. Pol beta primer extension/strand displacement, fluorescence kinetic. Potency, µM (highest dose often 114 µM), most hits filed as inhibitors. 340,000 compounds, 1.3% hits. AID 485314, 2010
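10 nM enzyme + cpd, 15 min RT; start with substrate 50 nM final; read 0 min and after 10 min RT. Corrected, normalized data; 4-parameter Hill curve fit.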
Pol kappa inh – qHTS for Inhibitors of Polymerase Kappa. DNA polymerase kappa (Homo sapiens), Q9UBT6. purified Pol kappa, fluorescent DNA synthesis assay, 10 min. Potency, µM (top dose mostly 107 µM), usual class: inhibitors. 400,000 compounds, 0.53% hits
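Activity was followed as the change in fluorescence between reads at 0 and 10 min after starting the reaction with 50 nM substrate. Beforehand, 10 nM polymerase had been preincubated with compound for 15 min at room temperature.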
POLH inh – qHTS for Inhibitors of Polymerase Eta. recombinant Pol eta, fluorescent DNA replication assay. DNA polymerase eta (Homo sapiens), Q9Y253. 390,000 compounds, 1.2% hits. Potency, µM (highest dose often 114 µM), usual class: inhibitors
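Pol eta (10 nM) was preincubated with compounds for 15 min at room temperature, after which fluorescent replication substrate (50 nM final) was added to start the reaction. Fluorescence was read kinetically at 0 and 10 min.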
POLI inh – qHTS for Inhibitors of Polymerase Iota; Pol iota fluorescent replication assay, 10 min; Potency, µM (top dose mostly 115 µM), usual class: inhibitors; 390,000 compounds, 1% hits; DNA polymerase iota (Homo sapiens), Q9UNA4
Target sequence (Q9UNA4 whole entry, looked up): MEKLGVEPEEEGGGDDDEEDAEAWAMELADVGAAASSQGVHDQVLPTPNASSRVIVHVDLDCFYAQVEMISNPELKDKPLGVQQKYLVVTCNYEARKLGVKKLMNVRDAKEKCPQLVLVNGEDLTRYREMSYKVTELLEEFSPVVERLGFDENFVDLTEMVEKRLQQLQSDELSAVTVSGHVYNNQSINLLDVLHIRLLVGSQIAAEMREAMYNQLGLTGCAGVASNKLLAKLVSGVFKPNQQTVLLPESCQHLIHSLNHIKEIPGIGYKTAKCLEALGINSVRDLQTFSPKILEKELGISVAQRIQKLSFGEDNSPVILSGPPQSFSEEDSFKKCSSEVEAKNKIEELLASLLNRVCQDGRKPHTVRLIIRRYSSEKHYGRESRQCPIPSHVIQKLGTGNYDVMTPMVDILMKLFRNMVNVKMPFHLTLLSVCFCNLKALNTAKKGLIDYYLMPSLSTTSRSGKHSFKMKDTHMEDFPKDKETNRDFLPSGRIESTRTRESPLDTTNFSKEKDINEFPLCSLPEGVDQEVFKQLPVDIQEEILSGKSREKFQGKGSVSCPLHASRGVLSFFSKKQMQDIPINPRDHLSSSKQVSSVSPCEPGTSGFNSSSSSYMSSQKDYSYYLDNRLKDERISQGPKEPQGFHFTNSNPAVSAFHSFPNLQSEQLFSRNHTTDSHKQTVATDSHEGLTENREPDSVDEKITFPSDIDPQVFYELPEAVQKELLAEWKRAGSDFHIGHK
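Fluorescent replication assay read twice, at 0 min and 10 min after adding 50 nM (final) substrate. Enzyme (10 nM) and compounds were first incubated 15 min at room temperature; enzyme-free buffer wells were negative controls.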
Numbers stand for hits; - = inactive; ? = inconclusive; . = no result given; ! = repeats disagree; [ ] = another dose, or the depositor's remark. Calls follow the shape of the dose curve; as a rule, active = well fitted curve in the direction sought with a large enough effect; inconclusive = small, poorly fitted or top-dose-only effect, or another doubt; inactive = no such curve, though single readings can be large; an effect the other way counts as inactive or inconclusive.

SMILES | L3MBTL1 block | Pol beta inh | Pol kappa inh | POLH inh | POLI inh
COCCNC(=O)Cn1cc(/C=C2\C(=O)NC(=O)N(c3ccccc3F)C2=O)c2ccccc21 | . | - | - | - | 20µM
COc1ccc(N2C(=O)NC(=O)/C(=C\c3cn(CC(=O)N4CCOCC4)c4ccccc34)C2=O)c(OC)c1 | - | - | - | - | 12.6µM
COc1cc([C@@H]2c3cc4c(cc3[C@H](O)[C@H]3COC(=O)[C@@H]23)OCO4)cc(OC)c1OC | . | . | - | . | ?
C=C/C(=C/C(=O)C[C@H](C)C[C@@H](C)CC[C@H](O)[C@H](C)C(=O)C[C@@H](O)[C@H](C)[C@@H](C)OC(=O)C[C@@H](O)C1=C(C)C(=O)OC1=O)CC | . | . | 4.74µM | . | .
COC(=O)Cn1cc(/C=C2\C(=O)NC(=O)N(c3ccc(OC)cc3)C2=O)c2ccccc21 | . | - | - | - | ?
Cc1c(C(=O)Nc2ccccc2Cl)oc2ccc(S(=O)(=O)N3CCCCC3)cc12 | . | - | - | - | ?
COc1ccc(NC(=O)CCn2cnc3onc(-c4ccc(F)cc4)c3c2=O)cc1OC | . | - | - | - | ?
COc1cc2c(cc1OC)-c1c(OC)c(OC)cc3c1C(C2)N(C)CC3 (configuration not stated) | - | - | - | - | 11.2µM
COc1cc2c(c3oc4cccc(O)c4c(=O)c13)C1C=CO[C@@H]1O2 (some centres not stated) | . | . | - | . | .
COc1cc(/C=C/[N+](=O)[O-])ccc1O | - | - | - | - | 31.6µM
CCC1(C)OC(c2ccccc2)=C/C(=C/C=C2C(=O)NC(=O)NC2=O)O1 (configuration not stated) | ? | ? | - | - | 28.2µM
CC(C)=CCCC1(C)C=Cc2c(O)c3c(c(CC=C(C)C)c2O1)OC12C(=CC4CC1C(C)(C)OC2(C/C=C(/C)C(=O)O)C4O)C3=O (configuration not stated) | . | . | 25.1µM | . | .
CCOc1ccc2nc(N=Nc3c(O)[nH]c(=S)[nH]c3=O)sc2c1 | 7.94µM | - | - | ? | -
N.N.N.N.N.N.N.N.N.N.N.N.N.N.O.O.[Ru+4].[Ru+5].[Ru+5] | . | . | 26.7µM | . | .
O=C(Cn1ncc2c3ccccc3n(Cc3cccc(Cl)c3)c2c1=O)N1CCC2(CC1)OCCO2 | - | 17.8µM | - | ? | ?
N#CC(C#N)=Cc1cc(O)c(O)c(O)c1 | . | - | 3.16µM | 2.24µM | 9.47µM
CC(=O)O[C@H]1C(=O)[C@@]2(C)C([C@H](OC(=O)c3ccccc3)[C@]3(O)C[C@H](OC(=O)[C@H](O)[C@@H](NC(=O)c4ccccc4)c4ccccc4)C(C)=C1C3(C)C)[C@]1(OC(C)=O)CO[C@@H]1C[C@@H]2OC(=O)[C@H](C)NC(=O)c1ccc(-c2c3ccc(=O)cc-3oc3cc(O)ccc23)c(C(=O)O)c1 (some centres not stated) | . | . | 4.74µM | . | .
C/C=C(\C)C(=O)N[C@@H](c1ccccc1)[C@@H](O)C(=O)O[C@H]1C[C@@]2(O)[C@@H](OC(=O)c3ccccc3)C3[C@](C)(C(=O)[C@H](OC(C)=O)C(=C1C)C2(C)C)[C@@H](O)C[C@H]1OC[C@@]31OC(C)=O (some centres not stated) | - | - | - | - | -
COc1cc2c(cc1OC)-c1c3c(cc4c1[C@@H](C2)N(C)CC4)OCO3 | - | ? | - | - | 2.82µM
CCOC(=O)c1ccc(N=C(c2ccccc2)c2c(O)n(C)c(=O)n(C)c2=O)cc1 | - | - | - | - | ?
C[C@@H]1O[C@@H](OC2CC(O)C3(CO)C4C(CCC3(O)C2)C2(O)CCC(C3=CC(=O)OC3)C2(C)C[C@H]4O)[C@H](O)[C@H](O)[C@H]1O (some centres not stated) | . | . | - | . | .
Cc1c2cnn(CC(=O)N3CCC4(CC3)OCCO4)c(=O)c2c(C)n1Cc1cccc(Cl)c1 | . | - | - | - | -
COc1cc2c(cc1O)C[C@H]1NCCc3cc4c(c-2c31)OCO4 | 35.5µM | 39.8µM | ? | ? | 14.1µM
CN1C(=O)NC(=O)[C@]2(Cc3ccccc3N3CCN(c4ccccc4)CC32)C1=O (some centres not stated) | . | - | - | - | ?
COc1ccc2c(c1O)-c1cc(O)cc3c1[C@@H](C2)N(C)CC3 | . | . | -[19.4 µM] | . | .
SMILES | L3MBTL1 block | Pol beta inh | Pol kappa inh | POLH inh | POLI inh
CCN(CC)S(=O)(=O)c1ccc2c(c1)c(=O)c(C(=O)NCc1ccccc1OC)cn2C | . | - | - | - | ?
COC(=O)c1ccc(N=C(c2ccccc2)c2c(O)n(C)c(=O)n(C)c2=O)cc1 | - | - | - | - | 31.6µM
CC(C)=CCCC1(C)C=Cc2c(O)c3c(c(CC=C(C)C)c2O1)OC12C(=CC4CC1C(C)(C)OC2(C/C=C(/C)C(=O)O)C4=O)C3=O (configuration not stated) | . | . | 22.4µM | . | .
Cc1c(N=Nc2c(O)[nH]c(=S)[nH]c2=O)c(=O)n(-c2ccccc2)n1C | ? | - | - | - | -
CCC1(Oc2ccccc2)C(=O)NC(=O)NC1=O | . | . | - | - | -
COc1ccc(CNC(=O)C2CCN(c3nc(OC)nc(OC)n3)CC2)cc1 | - | - | - | - | 89.1µM
CN(C)c1ccc(/C=C/c2cc[n+](C)c3ccccc23)cc1 | ? | ? | ? | ? | 79.4µM
CC1=C(C(=O)O)N2C(=O)C(NC(=O)c3nn(C)cc3[N+](=O)[O-])C2SC1 (configuration not stated) | - | - | - | - | ?
CCOc1ccc(-n2c(O)c(N=Nc3c(C)n(C)n(-c4ccccc4)c3=O)c(=O)[nH]c2=O)cc1 | 25.1µM | - | - | - | -
C=CCn1c(O)c(N=Nc2c(C)n(C)n(-c3ccccc3)c2=O)c(=O)[nH]c1=S | 20µM | - | - | ? | -
O=c1c(O)c(-c2ccc(O)c(O)c2)oc2c(O)c(O)cc(O)c12 | . | . | 1.12µM | . | .
COC1C(C)OC(OC2CC(C)(O)Cc3cc4c(c(O)c32)C(=O)c2c(O)cc3c(c2C4=O)OC2OC3(C)C(O)C(N(C)C)C2O)C(OC)C1(C)OC (configuration not stated) | . | . | 25.1µM | ? | ?
O=C(O)c1cc(O)c(O)c(O)c1 | . | . | 10µM! | . | .
O=C1NC(=O)[C@]2(Cc3ccccc3N3CCN(c4ccccc4)CC32)C(=O)N1Cc1ccccc1 (some centres not stated) | - | - | - | 20µM | ?
CCN(CC)C(=O)Cn1cc(S(=O)(=O)CC(=O)NCc2ccc(C)cc2)c2ccccc21 | . | . | - | - | -
O=C1NC(=O)[C@]2(Cc3ccccc3N3CCN(c4ccccc4)CC32)C(=O)N1c1ccccc1 (some centres not stated) | - | - | ? | 44.7µM | ?
CCOC(=O)CCN(SN(C)C(=O)Oc1cccc2c1OC(C)(C)C2)C(C)C | . | . | - | . | .
Cc1cc(=O)n(-c2ccccc2Cl)[nH]1 | . | - | - | - | 2.82µM

High-throughput results deposited in PubChem BioAssay by National Center for Advancing Translational Sciences (NCATS).
